Experimental findings from article PMC5540273 (PLoS ONE, 2017) are described below.

The subject of one experiment is ERBB2. The conditions noted are these: n = 1.
Another experiment deals with ERBB3. The conditions noted are these: concentration: 1 μM, replicates: in singlicate; n = 1.
The test system of a further experiment is ERBB4. The conditions noted are these: n = 1.
The test system of another experiment is T1, ERK1.
T1 construct: gene MAPK3
The note with it: concentration: 1 μM, replicates: in singlicate; n = 1.

The next experiment has as its system T2, ERK2.
T2 construct: gene MAPK1
The note with it: concentration: 1 μM, replicates: in singlicate; n = 1.

The subject of another experiment is T3, ERK3.
T3 construct: gene MAPK6
The note with it: n = 1.

Another experiment deals with T4, ERK4.
T4 construct: gene MAPK4
The conditions noted are these: n = 1.

The next experiment concerns T5, ERK5.
T5 construct: gene MAPK7
The conditions noted are these: concentration: 1 μM, replicates: in singlicate; n = 1.

The next experiment concerns T6, ERK8.
T6 construct: gene MAPK15
The note with it: concentration: 1 μM, replicates: in singlicate; n = 1.

For the next experiment, the system named is ERN1. The conditions noted are these: n = 1.
[1] abbreviates: concentration: 1 μM, replicates: in singlicate.
Setting [2] is: concentration: 1 μM,replicates: in singlicate, 1 µM.

Molecules are shown by their SMILES. Where “and” joins values, the source holds several entries; their conditions need not be identical. Equal entries are not always repeated. Where two headings read alike, the source gives them in different places.
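Further: KINOMEscan kinase panel screen.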

In the case of `CC(=O)Nc1nc2cnc(Nc3cc(NC(=O)c4cccc(CCC#N)c4)ccc3C)nc2s1`, the “%Inh” value in the experiment on ERBB2 (setting [1]) was 6%; in the experiment on ERBB3 it was 7%; in the experiment on ERBB4 (setting [1]) it was 14%; in the experiment on ERK1, 0%; in the experiment on ERK2 it was 21%; in the experiment with ERK3 (setting [1]) it was 4%. Further, the “%Inh” value is listed as 3% with ERK4 (setting [1]), 3% in the experiment on ERK5, 0% in the experiment on ERK8 and 0% with ERN1 (setting [1]).
On to `Cl.O=C(Nc1cccc(-c2nn3ncccc3c2-c2ccnc(Nc3cccnc3)n2)c1)c1c(F)cccc1F` [GSK312879], for which the “%Inh” value in the experiment on ERBB2 (setting [1]) turned out to be 95.9%; in the experiment on ERBB3, 0%; in the experiment on ERBB4 (setting [1]) it was 93.2%; in the experiment with ERK1, 8%; in the experiment with ERK2, 0%; in the experiment on ERK3 (setting [1]), 0%. The “%Inh” value in the experiment on ERK4 (setting [1]) is reported as 16%; in the experiment on ERK5 it was 0%; with ERK8, 28%; with ERN1 (setting [1]) it was 4%.
For `Cc1cccc(-c2cc(Nc3ccncc3)c3ccccc3n2)n1` [GSK223675], the “%Inh” value in the experiment on ERBB2 (setting [1]) is recorded as 0%; in the experiment on ERBB3, 0%; in the experiment with ERBB4 (setting [1]), 26%; with ERK1, 0%; with ERK2, 0%; in the experiment on ERK3 (setting [1]), 0%. The “%Inh” value with ERK4 (setting [1]) amounted to 25%; with ERK5 it was 0%; in the experiment with ERK8, 0%; in the experiment on ERN1 (setting [1]) it was 13%.
For the molecule `COc1ccccc1CNC(=O)c1cc(C(=O)c2ccccc2C)c[nH]1` [GSK364507], the “%Inh” value with ERBB2 (setting [1]) amounted to 21%; in the experiment with ERBB3, 0%; in the experiment on ERBB4 (setting [1]), 30%; in the experiment with ERK1, 0%; in the experiment on ERK2 it was 2%; in the experiment on ERK3 (setting [1]), 4%. Moreover, the “%Inh” value in the experiment with ERK4 (setting [1]) is reported as 13%; in the experiment on ERK5, 0%; in the experiment with ERK8 it was 0%; in the experiment on ERN1 (setting [1]) it was 0%.
Consider `COc1ccccc1-c1ccc2c(NC(=O)C3CC3)n[nH]c2n1` [SB-711239], for which the “%Inh” value in the experiment on ERBB2 (setting [1]) amounted to 0%; with ERBB3 it was 22%; with ERBB4 (setting [1]) it was 23%; in the experiment with ERK1, 3%; in the experiment on ERK2, 3%; in the experiment on ERK3 (setting [1]), 0%. The “%Inh” value in the experiment on ERK4 (setting [1]), in the experiment on ERK5, with ERK8 and with ERN1 (setting [1]) was 0% each time.
Regarding `Cc1ccc(NC(=O)Nc2cc(C(C)(C)C)nn2-c2ccccc2)cc1` [GSK1014915], the “%Inh” value in the experiment on ERBB2 (setting [1]) is 36%; in the experiment with ERBB3 it was 10%; with ERBB4 (setting [1]), 0%; in the experiment with ERK1, 0%; in the experiment with ERK2 it was 0%; in the experiment on ERK3 (setting [1]), 7%. Besides, the “%Inh” value with ERK4 (setting [1]) amounted to 26%; in the experiment on ERK5, 0%; with ERK8, 52%; in the experiment with ERN1 (setting [1]), 0%.
As to `Cc1cccc(-c2nc(Nc3cccc(C(N)=O)c3)c3ccccc3n2)n1` [GW876019], the “%Inh” value was determined as 23% in the experiment on ERBB2 (setting [1]); 50% in the experiment with ERBB3; 15% in the experiment on ERBB4 (setting [1]); 0% in the experiment on ERK1; 0% in the experiment on ERK2; 22% with ERK3 (setting [1]). Also, the “%Inh” value with ERK4 (setting [1]) was found to be 0%; with ERK5, 0%; in the experiment on ERK8, 11%; in the experiment with ERN1 (setting [1]), 17%.
As to `Cc1ccccc1-n1cnc2c(N)ncnc21` [SKF-97510], the “%Inh” value with ERBB2 (setting [1]) is 0%; in the experiment with ERBB3 it was 0%; with ERBB4 (setting [1]) it was 0%; in the experiment with ERK1 it was 0%; in the experiment on ERK2, 0%; in the experiment on ERK3 (setting [1]) it was 2%. The “%Inh” value with ERK4 (setting [1]), in the experiment with ERK5, with ERK8 and with ERN1 (setting [1]) was 0% throughout.
As to `Fc1cc(Cl)ccc1Nc1ccnc2cc(I)ccc12` [GW551191], the “%Inh” value in the experiment on ERBB2 (setting [1]) was 32%; with ERBB3, 31%; in the experiment with ERBB4 (setting [1]), 30%; in the experiment on ERK1, 0%; with ERK2, 0%; in the experiment on ERK3 (setting [1]) it was 5%. The “%Inh” value in the experiment on ERK4 (setting [1]) was 24%; in the experiment with ERK5, 0%; in the experiment with ERK8, 0%; in the experiment with ERN1 (setting [1]) it was 2%.
As for `Cc1ccc(C(=O)Nc2ccc(Nc3ccnc4cc(-c5ccccn5)ccc34)cc2O)cc1.Cl` [GW440146], the “%Inh” value in the experiment on ERBB2 (setting [1]) is listed as 38%; in the experiment on ERBB3 it was 0%; in the experiment on ERBB4 (setting [1]) it was 31%; with ERK1, 5%; in the experiment on ERK2, 0%; with ERK3 (setting [1]), 0%. Moreover, the “%Inh” value with ERK4 (setting [1]) is given as 10%; with ERK5, 0%; with ERK8, 0%; with ERN1 (setting [1]), 0%.
As for `O=C(Nc1ccc2c(c1)OCO2)NC1CCN(c2ccnc(Nc3ccc(F)cc3)n2)C1` (stereo not drawn) [GSK1379724], the “%Inh” value with ERBB2 (setting [1]) was 45%; with ERBB3, 0%; in the experiment on ERBB4 (setting [1]), 44%; in the experiment on ERK1, 0%; in the experiment with ERK2 it was 0%; in the experiment with ERK3 (setting [1]), 17%. The “%Inh” value amounted to 0% in the experiment with ERK4 (setting [1]), 0% in the experiment with ERK5, 7% in the experiment with ERK8 and 0% in the experiment with ERN1 (setting [1]).
For the molecule `Fc1cc(Cl)ccc1Nc1ccnc2cc(-c3ccc(CN4CCCCC4)o3)ccc12` [GW560116], the “%Inh” value came to 1% in the experiment with ERBB2 (setting [1]); 31% in the experiment on ERBB3; 4% in the experiment with ERBB4 (setting [1]); 0% with ERK1; 0% with ERK2; 0% in the experiment with ERK3 (setting [1]). The “%Inh” value in the experiment on ERK4 (setting [1]) stood at 8%; in the experiment on ERK5, 0%; with ERK8 it was 0%; in the experiment with ERN1 (setting [1]), 0%.
As to `COc1ccc(Nc2nccc(-c3cccc(NC(=O)c4cc5cc(F)ccc5[nH]4)c3)n2)cc1` [GSK1229782], the “%Inh” value worked out at 58% in the experiment on ERBB2 (setting [1]); 29% in the experiment with ERBB3; 34% with ERBB4 (setting [1]); 13% in the experiment with ERK1; 17% in the experiment with ERK2; 17% in the experiment with ERK3 (setting [1]). Besides, the “%Inh” value in the experiment with ERK4 (setting [1]) is on record as 24%; in the experiment on ERK5, 28%; with ERK8, 0%; in the experiment with ERN1 (setting [1]), 2%.
In the case of `Nc1nc(-c2nccs2)c(-c2ccnc3ccccc23)s1` [GW693542], the “%Inh” value was determined as 36% with ERBB2 (setting [1]); 0% in the experiment on ERBB3; 27% with ERBB4 (setting [1]); 6% with ERK1; 0% with ERK2; 0% in the experiment on ERK3 (setting [1]). The “%Inh” value was determined as 18% in the experiment on ERK4 (setting [1]), 0% with ERK5, 0% in the experiment on ERK8 and 0% with ERN1 (setting [1]).
`Cl.c1ccc(-c2n[nH]cc2-c2ccnc(-c3ccc(CN4CCOCC4)cc3)c2)nc1` [GW776245]: the “%Inh” value in the experiment on ERBB2 (setting [1]) came to 3%; in the experiment on ERBB3, 52%; in the experiment on ERBB4 (setting [1]), 2%; with ERK1, 0%; in the experiment with ERK2 it was 12%; in the experiment on ERK3 (setting [1]), 0%. The “%Inh” value in the experiment on ERK4 (setting [1]) stood at 0%; in the experiment on ERK5 it was 9%; in the experiment on ERK8, 0%; with ERN1 (setting [1]), 0%.
In the case of `CSc1nn2c(=O)cc(N3CCOCC3)nc2n1Cc1cccc(C(F)(F)F)c1C` [GSK2363608], the “%Inh” value with ERBB2 (setting [2]) is 0% and 10%; in the experiment on ERBB3, 0%; with ERBB4 (setting [2]), 28% and 37%; with ERK1, 0%; in the experiment on ERK2, 0%; in the experiment on ERK3 (setting [2]) it was 7% and 0%. The “%Inh” value is 54% and 22% in the experiment with ERK4 (setting [2]); 0% in the experiment with ERK5; 0% in the experiment with ERK8; 3% and 1% with ERN1 (setting [2]).
As for `Cc1ccc(NC(=O)Nc2cccc(Cl)c2)cc1-c1ccc(C(=O)Nc2ccncc2)cc1` [GSK1398468], the “%Inh” value with ERBB2 (setting [1]) was determined as 24%; in the experiment with ERBB3, 0%; with ERBB4 (setting [1]) it was 7%; with ERK1, 0%; with ERK2, 0%; in the experiment with ERK3 (setting [1]), 7%. For the same molecule, the “%Inh” value in the experiment with ERK4 (setting [1]) is given as 3%; in the experiment with ERK5, 0%; in the experiment on ERK8 it was 0%; in the experiment on ERN1 (setting [1]), 0%.
As for `COc1cccc(NC(=O)NC2CCN(c3ccnc(Nc4ccc(F)cc4)n3)C2)c1` (stereo not drawn) [GSK1379721], the “%Inh” value in the experiment on ERBB2 (setting [1]) is listed as 28%; with ERBB3, 0%; with ERBB4 (setting [1]), 7%; in the experiment on ERK1 it was 0%; in the experiment on ERK2 it was 0%; with ERK3 (setting [1]), 0%. Also, the “%Inh” value in the experiment with ERK4 (setting [1]) worked out at 21%; in the experiment on ERK5, 0%; in the experiment with ERK8 it was 0%; with ERN1 (setting [1]), 19%.
